Compound activity as filed in PubChem.
A selection: hits, their analogues and other compounds. The true share with any hit is near 2.9%.
Integrin act MD – qHTS for Activators of Integrin-Mediated Alleviation for Muscular Dystrophy; 350,000 tested, 0.064% active; alpha7betagal myoblasts, beta-gal FDG fluorescence, 48 h; Potency, µM (titrated, usually from 38.3 µM), without a hit: at the top dose activation, actives largely listed as activators; AID 624291, 2012;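 further: potency means the concentration at half of the fitted maximal effect; 100% = response of the positive control SU9516; nearly all actives have a fitted effect of over 60% in size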
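Alpha7betagal+/- myoblasts (passage 13) were plated 16-24 hr, then exposed to compounds (1:260 dilution of DMSO stock) for 48 hours at 37C. After MPER lysis, β-galactosidase reporter activity was read as FDG fluorescence (ex 480/em 540) after 30 minutes.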
B2AR arrestin – qHTS assay of beta-arrestin-biased ligands of beta2-adrenergic receptor | 330,000 tested, 0.02% active | beta-arrestin recruitment to beta2AR, cell-based reporter | Potency, µM (doses to about 46.1 µM), without a hit: at the top dose activation, most hits filed as activators;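 further: potency means the concentration at half of the fitted maximal effect; 0% = DMSO controls and full agonism = EC100 isoproterenol or metaproterenol; nearly all actives have a fitted effect of over 65% in size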
Target sequence (P07550 whole entry, looked up): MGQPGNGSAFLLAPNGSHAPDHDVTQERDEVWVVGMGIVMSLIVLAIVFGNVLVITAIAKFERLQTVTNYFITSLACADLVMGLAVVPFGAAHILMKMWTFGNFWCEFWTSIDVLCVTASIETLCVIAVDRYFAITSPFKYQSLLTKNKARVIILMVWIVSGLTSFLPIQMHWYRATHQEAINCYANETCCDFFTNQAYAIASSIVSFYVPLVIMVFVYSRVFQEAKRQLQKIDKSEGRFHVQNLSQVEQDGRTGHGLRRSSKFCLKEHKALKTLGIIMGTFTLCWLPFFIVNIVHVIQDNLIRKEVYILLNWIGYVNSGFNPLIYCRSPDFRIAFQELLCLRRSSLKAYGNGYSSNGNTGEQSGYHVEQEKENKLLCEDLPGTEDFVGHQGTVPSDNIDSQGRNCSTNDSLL
IDH1 R132H inh – qHTS for Inhibitors of mutant isocitrate dehydrogenase 1 (IDH1): qHTS; Isocitrate dehydrogenase [NADP] cytoplasmic (Homo sapiens), O75874; IDH1-R132H enzyme, NADPH consumption, diaphorase/resazurin fluorescence; Potency, µM (top dose mostly 76.6 µM), for inactives: at the top dose activity change, negative = inhibition, usual class: inhibitors; 390,000 tested, 0.093% active; AID 602179, 2012; further: potency means the concentration at half of the fitted maximal effect; on the % scale 0 is the no-effect control and ±100 the full control effect; nearly all actives have a fitted effect of over 65% in size
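IDH1-R132H (0.5 ug/mL dispensed) in pH 7.5 Tris buffer was preincubated 30 min with compound, then given a substrate mix of 0.016 mM NADPH and 2 mM alpha-KG for 80 min at room temperature; remaining NADPH was read by diaphorase/resazurin fluorescence.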
D3 antag – qHTS of D3 Dopamine Receptor Antagonist: qHTS; D(3) dopamine receptor (Homo sapiens), P35462; D3R cells, DiscoveRx beta-arrestin luminescence, antagonist mode; stronger effect = lower value; max response, negative = inhibition, %; 360,000 tested, 2.5% active; AID 652054, 2013; in the data active means max response below about -50%; inconclusive means no clear call, values can overlap the other calls; further: on the % scale 0 is the no-effect control and ±100 the full control effect
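Cells plated overnight at 1500 cells/well, then exposed to library compounds with dopamine controls for 90 minutes at 37 degrees C. DiscoveRx reagent added for 30–60 minutes at room temperature; luminescence read, quantitative HTS format.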
D3 ag – qHTS of D3 Dopamine Receptor Agonist: qHTS; D(3) dopamine receptor (Homo sapiens), P35462; D3R DiscoveRx beta-arrestin cells, luminescence, 90 min; max activation, %; 410,000 tested, 0.58% active; AID 652048, 2013; in the data active means max activation above about 30%; further: 0% is about no effect
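Agonist mode: compounds and dopamine controls were applied to plated cells for 90 min at 37 degrees C after an overnight attachment at 1500 cells/well. Luminescent read-out followed 30 - 60 minutes at room temperature with DiscoveRx detection reagent.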
The depositor's hits bear a star; u = inconclusive; x = no result given; ! = not active in a repeat. Unless noted, the call rests on the fitted dose curve; in most records, active means well fitted curve in the direction sought with a large enough effect; inconclusive means small, poorly fitted or top-dose-only effect, or another doubt; inactive means no such curve, though single readings can be large; an effect the other way counts as inactive or inconclusive.

SMILES	Integrin act MD	B2AR arrestin	IDH1 R132H inh	D3 antag	D3 ag
CCOc1ccc(CNC2CCCCCCC2)cc1OC	5%	4%	-11%	-15	-16
CCc1nc2c(OCCC3CCCCC3)cccn2c1N(C)C(=O)c1ccc(C)cc1	x	x	x	-56*	-18
Cc1ccc(-c2ccc(/C=C(\C#N)C(N)=S)n2C)cc1	-17%	0%	0%	-7	-6
COc1ccc(NC(=O)c2nc[nH]c2C(=O)NCc2ccccc2)cc1	18%	0%	-1%	-3	57*
CCN(CC)S(=O)(=O)c1cccc(-c2nnc(SCc3nnc(-c4ccccc4)o3)n2C)c1	-27%	0%	9%	-50*	-2
COc1cccc(CC2(CO)CCCN(Cc3cn[nH]c3C3CCCCC3)C2)c1 (configuration not stated)	u	0%	2%	12	-3
Cc1ccc(CN2CCN(/N=C/c3cc(Br)ccc3O)CC2)cc1	7%	0%	5%	-87*	-37
COc1ccc([N+](=O)[O-])cc1NC(=O)c1cn(-c2ccc(Cl)cc2)c(=O)c2ccccc12	-21%	-1%	-10%	-53*	-2
CCOc1ccc(/C=C/c2nc(C#N)c(NC(C)CC)o2)cc1 (configuration not stated)	x	x	-2%	x	2
O=C(NC(=S)Nc1ccc(CN2CCOCC2)cc1)c1ccc([N+](=O)[O-])cc1	-32%	0%	-8%	-50*	-7
c1ccc2c(c1)OCC(c1nnc3sc(-c4cnccn4)nn13)O2 (configuration not stated)	-19%	0%	1%	21	30*
CCOC(=O)N1CCC(Nc2c(Nc3cccc(CC)c3)c(=O)c2=O)CC1	-23%	0%	6%	-62*	-33
COc1ccc(-c2noc(CCC(=O)NCCN3CCN(c4ccccc4F)CC3)n2)cc1	-25%	0%	7%	0	5
Cc1ncc([N+](=O)[O-])n1CC(=O)Nc1cccc(C(F)(F)F)c1	-11%	0%	9%	-6	-1
CN(C(=O)c1oc(=O)c2ccccc2c1-c1ccccc1)c1cccc(Cl)c1	x	x	34%	x	-15
COc1cc(Cl)c(NS(=O)(=O)c2ccc3[nH]c(=O)ccc3c2)c(OC)c1	x	x	-9%	x	1
COc1ccc(N=CC2=C(O)c3ccccc3C2=O)c(OC)c1	-2%	0%	1%	-58*	-4
CCCCCCCCNCCS(=O)(=O)NCc1ccc(OC)cc1	-43%	x	-1%	-63*	-24
C1=CC2CC1CC2CN1CCN(Cc2ccccc2)CC1 (configuration not stated)	-23%	0%	2%	-53*	-22
COc1cccc(CN2CCN(Cc3cccc(Oc4ccccc4)c3)CC2)c1OC	-14%	0%	-5%	-59*	-21
COc1cc(NC(=O)c2ccc(-c3nc(COc4ccccc4)c(C)o3)cc2)cc(OC)c1	x	x	9%	x	4
CCOC(=O)C1(CCOc2ccccc2)CCN(Cc2cccc(F)c2)CC1	-66%	0%	3%	-53*	-27
CCC(=O)c1ccc2c(c1)N(CCCN1CCN(CCO)CC1)c1ccccc1S2	x	x	x	x	-13
Cc1nc2sccn2c(=O)c1CCN1CCC(=C(c2ccc(F)cc2)c2ccc(F)cc2)CC1	x	x	6%	-93*	-88
COc1ccc(Cc2c(-c3ccco3)nc3c(C)cc(Br)cn23)c(C)c1	x	x	x	19	6
Cc1ccc2c(c1)CO[C@@]21O[C@H](CCO)C[C@H](O)[C@H]1O	-10%	x	-7%	u	1
COc1ccc(CN2CCSCC2)c(OC)c1C	3%	-1%	5%	-1	7
